# Data from PubChem BioAssay.
# A number with no mark means an inactive call. The list shows a part of the results. Active and inactive are the calls of the source.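 Rule for the calls, unless noted: active = inhibition above the hit cutoff set in the earlier primary screen (cut at about 27% in these data); inactive = the rest.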
# What was measured:
# [1] = molecular target: Protein phosphatase methylesterase 1 (Homo sapiens) (UniProt Q9Y570); assay: human PME-1 methylesterase inhibition confirmation – biochemical, fluorescence polarization, FP-Rh probe, triplicate (AID 2171); details: recombinant PME-1, FP-Rh probe fluorescence polarization; at 5.9 µM; active compounds read high;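 note: 0% = enzyme with DMSO and 100% = wells lacking PME-1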
# Sequence of Protein phosphatase methylesterase 1 (Homo sapiens) (Q9Y570 whole entry, looked up): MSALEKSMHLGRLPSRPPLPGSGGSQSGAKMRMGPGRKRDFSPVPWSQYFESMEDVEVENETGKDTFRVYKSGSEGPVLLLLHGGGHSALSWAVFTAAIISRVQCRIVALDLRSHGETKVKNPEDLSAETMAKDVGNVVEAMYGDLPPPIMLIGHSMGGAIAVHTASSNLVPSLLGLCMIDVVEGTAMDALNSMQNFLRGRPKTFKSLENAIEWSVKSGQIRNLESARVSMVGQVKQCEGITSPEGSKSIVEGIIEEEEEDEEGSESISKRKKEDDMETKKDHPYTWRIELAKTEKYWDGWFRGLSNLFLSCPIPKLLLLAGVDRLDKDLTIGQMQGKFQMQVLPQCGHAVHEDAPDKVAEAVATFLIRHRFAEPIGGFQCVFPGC
# [2] = StAR promoter reporter inhibitors, counter-screen for LRH-1 inverse agonist project, cell-based, luminescence, high throughput (AID 651611; in the data active = inhibition above about 28%); details: StAR promoter luciferase reporter counterscreen, at 3.6 µM, active compounds read high
# [3] = molecular target: Nuclear receptor subfamily 5 group A member 2 (Homo sapiens) (UniProt O00482); assay: NR5A2 activity suppression in reporter cells – cell-based, luminescence, confirmation (AID 651613; in the data active = inhibition above about 42%;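 note: HEK293T cells co-transfected with LRH-1 and StAR promoter luciferase reporter; 0% = vehicle wells and 100% = parental cells lacking receptor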); details: cell-based LRH-1 luciferase reporter, inverse agonism; at 3.6 µM; active compounds read high
# Sequence of Nuclear receptor subfamily 5 group A member 2 (Homo sapiens) (O00482 whole entry, looked up): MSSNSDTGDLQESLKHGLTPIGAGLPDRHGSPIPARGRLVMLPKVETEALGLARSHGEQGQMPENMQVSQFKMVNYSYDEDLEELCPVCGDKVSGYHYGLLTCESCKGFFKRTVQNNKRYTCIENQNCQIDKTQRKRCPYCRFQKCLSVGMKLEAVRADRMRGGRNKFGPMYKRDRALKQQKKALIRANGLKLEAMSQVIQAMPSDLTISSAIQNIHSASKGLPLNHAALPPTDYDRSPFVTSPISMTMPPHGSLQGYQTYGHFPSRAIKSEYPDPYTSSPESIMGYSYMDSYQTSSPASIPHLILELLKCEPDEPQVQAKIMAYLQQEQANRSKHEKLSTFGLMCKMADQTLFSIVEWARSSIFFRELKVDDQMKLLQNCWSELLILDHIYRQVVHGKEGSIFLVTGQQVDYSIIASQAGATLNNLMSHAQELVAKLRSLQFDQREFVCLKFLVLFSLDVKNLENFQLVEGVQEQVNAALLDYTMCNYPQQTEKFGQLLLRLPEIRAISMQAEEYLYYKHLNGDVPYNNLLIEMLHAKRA
# [4] = molecular target: Steroidogenic factor 1 (Homo sapiens) (UniProt Q13285); assay: inverse agonism at SF1 nuclear receptor – cell-based, luminescence, high throughput, counter-screen for LRH-1 inverse agonist project (AID 651614; in the data active = inhibition above about 44%;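 note: cells cotransfected with StAR promoter reporter and SF1 expression vector; 0% = vehicle on cells with receptor and 100% = vehicle on cells lacking receptor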); details: cell-based SF1 luciferase reporter, at 3.6 µM, active compounds read high
# Sequence of Steroidogenic factor 1 (Homo sapiens) (Q13285 whole entry, looked up, the tested form may be a part): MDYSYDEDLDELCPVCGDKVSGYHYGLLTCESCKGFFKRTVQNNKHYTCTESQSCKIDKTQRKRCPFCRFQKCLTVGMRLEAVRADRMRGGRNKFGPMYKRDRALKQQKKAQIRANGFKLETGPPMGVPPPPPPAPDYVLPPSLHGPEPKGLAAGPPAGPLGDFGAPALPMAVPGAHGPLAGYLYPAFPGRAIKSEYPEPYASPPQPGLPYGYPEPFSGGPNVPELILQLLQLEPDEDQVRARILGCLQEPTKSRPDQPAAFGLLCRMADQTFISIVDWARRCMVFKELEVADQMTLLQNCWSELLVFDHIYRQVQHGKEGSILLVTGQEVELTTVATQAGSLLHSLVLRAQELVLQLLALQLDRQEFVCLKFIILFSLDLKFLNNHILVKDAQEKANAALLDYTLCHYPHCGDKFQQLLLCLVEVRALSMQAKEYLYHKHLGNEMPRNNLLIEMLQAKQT
# [5] = compounds suppressing VP16-driven luciferase signal – cell-based, luminescence, high throughput, counter-screen for LRH-1 inverse agonist project (AID 651615; in the data active = inhibition above about 33%); details: Gal4-VP16 luciferase reporter cells, at 3.6 µM, active compounds read high
# [6] = molecular target: Glutathione S-transferase omega-1 (Homo sapiens) (UniProt P78417); assay: recombinant GSTO1 blockers, retest – biochemical, fluorescence polarization, triplicate, counter-screen for RBBP9 inhibitor project, confirmation (AID 2176;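 active = inhibition above the primary screen's cutoff, its mean inhibition plus 3 SD, cut at about 35% in these data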;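 note: loss of polarization as inhibitors block binding of rhodamine sulfonate ester activity probe; 0% = GSTO1 with DMSO and 100% = wells lacking GSTO1 enzyme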); details: recombinant GSTO1, probe fluorescence polarization; at 5.96 µM; active compounds read high
# Sequence of Glutathione S-transferase omega-1 (Homo sapiens) (P78417 whole entry, looked up): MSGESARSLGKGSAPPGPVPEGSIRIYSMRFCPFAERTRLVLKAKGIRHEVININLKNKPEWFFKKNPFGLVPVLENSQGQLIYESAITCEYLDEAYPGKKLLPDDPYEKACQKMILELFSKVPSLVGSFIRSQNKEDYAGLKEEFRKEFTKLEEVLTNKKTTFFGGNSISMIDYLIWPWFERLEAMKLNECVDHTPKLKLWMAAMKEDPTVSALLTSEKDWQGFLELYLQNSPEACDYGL
# [7] = tested on: transactivating tegument protein VP16 (Human herpesvirus 1); assay: compounds suppressing VP16-driven luciferase signal – cell-based, luminescence, single concentration, counter-screen for SRC2 inhibitor project (AID 652007; in the data active = inhibition above about 36%); details: cell-based VP16 transactivation luciferase reporter, at 8.9 µM, active compounds read high
# [8] = molecular target: Nuclear receptor coactivator 2 (Homo sapiens) (UniProt Q15596); assay: inhibition of GAL4-SRC2 driven luciferase expression – cell-based, luminescence, HEK293, triplicate, confirmation (AID 652008;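 active = mean inhibition above 46.5%, the solvent-only control mean plus 3 SD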;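 note: 0% = DMSO-treated cells and 100% = Gossypol at 36 µM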); details: HEK293 GAL4-SRC2 luciferase reporter, at 8.9 µM, active compounds read high
# Sequence of Nuclear receptor coactivator 2 (Homo sapiens) (Q15596 whole entry, looked up, the tested form may be a part): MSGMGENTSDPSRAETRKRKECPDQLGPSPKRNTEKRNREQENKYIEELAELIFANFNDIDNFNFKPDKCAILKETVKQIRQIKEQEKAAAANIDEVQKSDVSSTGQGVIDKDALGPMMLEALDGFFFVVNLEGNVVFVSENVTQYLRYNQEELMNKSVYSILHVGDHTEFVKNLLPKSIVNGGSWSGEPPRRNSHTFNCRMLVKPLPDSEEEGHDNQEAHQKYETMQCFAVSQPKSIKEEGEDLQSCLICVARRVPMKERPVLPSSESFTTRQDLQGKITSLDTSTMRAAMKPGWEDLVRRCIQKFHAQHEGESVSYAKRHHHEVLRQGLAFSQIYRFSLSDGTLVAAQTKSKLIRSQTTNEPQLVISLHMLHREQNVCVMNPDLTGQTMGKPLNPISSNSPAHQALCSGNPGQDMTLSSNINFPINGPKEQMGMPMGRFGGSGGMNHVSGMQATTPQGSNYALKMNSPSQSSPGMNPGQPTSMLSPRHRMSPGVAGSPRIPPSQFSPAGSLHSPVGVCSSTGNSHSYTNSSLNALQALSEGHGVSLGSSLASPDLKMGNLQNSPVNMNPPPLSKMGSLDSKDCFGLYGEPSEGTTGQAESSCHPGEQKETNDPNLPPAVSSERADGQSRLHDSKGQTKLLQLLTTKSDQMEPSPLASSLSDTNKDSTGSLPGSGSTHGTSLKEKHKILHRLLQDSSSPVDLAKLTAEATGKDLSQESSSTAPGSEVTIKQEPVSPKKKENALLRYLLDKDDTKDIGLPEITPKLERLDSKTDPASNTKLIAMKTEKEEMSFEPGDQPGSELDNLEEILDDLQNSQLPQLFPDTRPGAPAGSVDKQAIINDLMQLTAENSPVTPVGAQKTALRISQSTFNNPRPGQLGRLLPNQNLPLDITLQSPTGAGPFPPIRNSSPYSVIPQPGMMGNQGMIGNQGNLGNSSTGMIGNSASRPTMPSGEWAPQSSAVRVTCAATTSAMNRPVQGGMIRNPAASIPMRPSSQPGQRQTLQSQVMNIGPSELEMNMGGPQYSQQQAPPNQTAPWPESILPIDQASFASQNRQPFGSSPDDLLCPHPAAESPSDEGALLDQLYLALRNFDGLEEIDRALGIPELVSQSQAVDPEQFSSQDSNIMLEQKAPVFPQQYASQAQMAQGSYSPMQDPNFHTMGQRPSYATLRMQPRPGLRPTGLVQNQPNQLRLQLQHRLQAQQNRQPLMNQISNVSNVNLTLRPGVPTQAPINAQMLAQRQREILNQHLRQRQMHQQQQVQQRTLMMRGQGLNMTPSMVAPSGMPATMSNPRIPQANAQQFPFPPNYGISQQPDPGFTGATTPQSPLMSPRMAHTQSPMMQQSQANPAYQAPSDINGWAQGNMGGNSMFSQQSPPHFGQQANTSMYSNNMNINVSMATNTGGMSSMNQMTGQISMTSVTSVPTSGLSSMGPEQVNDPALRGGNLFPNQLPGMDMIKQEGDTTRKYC
# [9] = molecular target: Nuclear receptor coactivator 1 (Homo sapiens) (UniProt Q15788); assay: NCOA1 GAL4-fusion reporter inhibition – cell-based, luminescence, quadruplicate, confirmation (AID 588820;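 active = mean inhibition above 46.68%, the untreated control wells mean plus 3 SD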;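 note: 0% = DMSO wells and 100% = gossypol 36 µM treated wells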); details: HEK293 GAL4-SRC1 luciferase reporter, at 3.6 µM, active compounds read high
# Sequence of Nuclear receptor coactivator 1 (Homo sapiens) (Q15788 whole entry, looked up, the tested form may be a part): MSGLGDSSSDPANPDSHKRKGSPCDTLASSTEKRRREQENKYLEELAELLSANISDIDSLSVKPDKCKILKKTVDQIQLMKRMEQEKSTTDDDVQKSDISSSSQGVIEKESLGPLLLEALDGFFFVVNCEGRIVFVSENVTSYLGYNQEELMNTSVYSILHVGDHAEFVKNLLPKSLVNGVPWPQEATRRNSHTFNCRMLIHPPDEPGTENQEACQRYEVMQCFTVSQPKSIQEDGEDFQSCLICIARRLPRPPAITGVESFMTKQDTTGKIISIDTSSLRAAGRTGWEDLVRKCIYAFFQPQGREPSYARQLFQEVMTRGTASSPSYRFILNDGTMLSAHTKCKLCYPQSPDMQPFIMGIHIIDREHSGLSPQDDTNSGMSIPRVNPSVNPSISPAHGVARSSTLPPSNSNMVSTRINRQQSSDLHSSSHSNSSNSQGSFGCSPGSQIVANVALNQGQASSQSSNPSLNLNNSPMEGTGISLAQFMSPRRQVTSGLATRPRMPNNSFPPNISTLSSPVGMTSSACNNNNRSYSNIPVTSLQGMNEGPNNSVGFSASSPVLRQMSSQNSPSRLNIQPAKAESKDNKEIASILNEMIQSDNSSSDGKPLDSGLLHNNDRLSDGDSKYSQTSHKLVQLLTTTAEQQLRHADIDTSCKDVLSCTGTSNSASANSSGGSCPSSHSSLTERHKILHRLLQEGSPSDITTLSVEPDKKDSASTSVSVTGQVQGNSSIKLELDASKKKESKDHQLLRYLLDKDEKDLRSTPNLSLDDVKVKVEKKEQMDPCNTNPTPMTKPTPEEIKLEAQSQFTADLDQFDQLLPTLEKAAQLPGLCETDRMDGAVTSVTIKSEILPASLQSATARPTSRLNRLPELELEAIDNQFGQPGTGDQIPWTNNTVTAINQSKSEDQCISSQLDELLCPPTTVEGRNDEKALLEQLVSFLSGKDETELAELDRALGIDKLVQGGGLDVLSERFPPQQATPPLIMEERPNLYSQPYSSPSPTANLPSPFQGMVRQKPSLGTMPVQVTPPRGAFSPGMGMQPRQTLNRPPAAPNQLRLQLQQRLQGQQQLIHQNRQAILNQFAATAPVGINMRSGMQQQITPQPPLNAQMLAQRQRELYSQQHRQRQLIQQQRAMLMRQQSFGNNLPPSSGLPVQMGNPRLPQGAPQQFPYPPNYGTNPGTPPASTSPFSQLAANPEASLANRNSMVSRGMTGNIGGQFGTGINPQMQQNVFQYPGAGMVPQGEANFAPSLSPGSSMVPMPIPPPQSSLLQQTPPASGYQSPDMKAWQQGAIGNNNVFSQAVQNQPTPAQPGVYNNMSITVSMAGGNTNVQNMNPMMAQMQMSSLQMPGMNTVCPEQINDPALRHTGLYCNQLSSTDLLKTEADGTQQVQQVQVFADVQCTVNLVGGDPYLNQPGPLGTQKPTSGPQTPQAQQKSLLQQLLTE
# [10] = repression of VP16-driven luciferase reporter – cell-based, luminescence, high throughput, counter-screen for SRC1 inhibitor project (AID 588824; in the data active = inhibition above about 25%); details: cell-based VP16 transactivation luciferase luminescence; at 3.6 µM; active compounds read high
# [11] = molecular target: Nuclear receptor coactivator 3 (Homo sapiens) (UniProt Q9Y6Q9); assay: NCOA3 GAL4-fusion reporter inhibition – cell-based, luminescence, quadruplicate, confirmation (AID 588792;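 active = mean inhibition over 43.08%, the solvent-only control mean plus 3 SD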;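 note: 0% = DMSO treated cells and 100% = gossypol at 36 µM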); details: HEK293 GAL4-SRC3 luciferase reporter, at 3.6 µM, active compounds read high
# [12] = tested on: transactivating tegument protein VP16 (Human herpesvirus 1), Gal4-VP16 luciferase reporter; assay: repression of VP16-driven luciferase reporter – cell-based, luminescence, high throughput, counter-screen for SRC3 inhibitor project (AID 588794; in the data active = inhibition above about 30%); details: mammalian cells, at 3.6 µM, active compounds read high
# [13] = molecular target: Oxysterols receptor LXR-beta (Homo sapiens) (UniProt P55055); assay: nonspecific reporter activation via LXR – cell-based, luminescence, HEK293, H. contortus campaign, counter-screen for hcDAF-12 agonist project, confirmation (AID 743027;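 active = mean percent activation of the reporter above a cutoff set as the average over tested compounds plus their standard deviation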); details: HEK293 Gal4-LXR tk-luc reporter, 24 h, at 6.8 µM, active compounds read high, normalized: DMSO 0%, positive control 100%
# Sequence of Oxysterols receptor LXR-beta (Homo sapiens) (P55055 whole entry, looked up, the tested form may be a part): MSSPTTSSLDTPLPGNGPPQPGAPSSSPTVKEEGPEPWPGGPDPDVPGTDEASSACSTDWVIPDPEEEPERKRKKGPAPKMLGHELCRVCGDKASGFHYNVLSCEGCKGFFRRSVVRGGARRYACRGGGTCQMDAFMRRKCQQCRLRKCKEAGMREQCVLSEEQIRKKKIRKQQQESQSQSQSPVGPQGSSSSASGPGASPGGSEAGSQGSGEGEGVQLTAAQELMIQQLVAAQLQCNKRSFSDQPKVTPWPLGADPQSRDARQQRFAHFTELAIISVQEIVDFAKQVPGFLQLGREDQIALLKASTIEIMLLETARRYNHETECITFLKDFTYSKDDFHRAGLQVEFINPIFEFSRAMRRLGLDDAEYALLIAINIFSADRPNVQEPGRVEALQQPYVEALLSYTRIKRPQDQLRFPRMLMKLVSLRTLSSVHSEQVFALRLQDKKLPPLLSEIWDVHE
# [14] = tested on: Nuclear hormone receptor DAF-12 (Haemonchus contortus); assay: hcDAF-12 luciferase reporter activation, retest – cell-based, luminescence, HEK293, lit1-tk-luc, triplicate, confirmation (AID 743032;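 active = mean activation across triplicate tests above the threshold derived from the earlier primary screen, cut at about 5.5% in these data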;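 note: 0% = DMSO only wells and 100% = 3 µM Δ7-dafachronic acid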); details: HEK293 hcDAF-12 lit1-tk-luc reporter, at 6.8 µM, active compounds read high, % of Δ7-dafachronic acid response
# [15] = tested on: DAF-12 nuclear receptor (Heterodera glycines), GAL4-LBD fusion; assay: hgDAF-12 GAL4 fusion reporter activation, retest – cell-based, luminescence, HEK293, GAL4-LBD fusion, confirmation (AID 743050;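 active = mean activation over triplicate wells above the hit cutoff derived from the earlier primary screen, cut at about 11% in these data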;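 note: 0% = DMSO low control and 100% = 2 mM sodium butyrate high control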); details: HEK293 GAL4-hgDAF12 luciferase reporter, agonist mode; at 6.8 µM; active compounds read high; percent of butyrate response
# [16] = molecular target: Oxysterols receptor LXR-beta (Homo sapiens) (UniProt P55055); assay: nonspecific reporter activation via LXR – cell-based, luminescence, HEK293, H. glycines campaign, counter-screen for hgDAF-12 agonist project, confirmation (AID 743051;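 active = mean activation of the triplicate above a set limit carried over from the primary screen, none filed active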); details: HEK293 Gal4-LXR luciferase reporter, 24 h; at 6.8 µM; active compounds read high
smiles,measurement,setting,value
Cc1cc(C)c(S(=O)(=O)/N=C2/C=C(Sc3ncn[nH]3)C(=O)c3ccccc32)cc1C,inhibition,[1],17.7%
same,inhibition,[2],27.3%
same,inhibition,[3],77.8% (active)
same,inhibition,[4],72.5% (active)
same,inhibition,[5],39.7% (active)
C1=C(CCNc2ncnc3c2[nH]c2ccccc23)CCCC1,inhibition,[1],29.3% (active)
same,inhibition,[2],-12%
same,inhibition,[3],36%
same,inhibition,[4],41.4%
same,inhibition,[5],37.5% (active)
CCN(C(=O)COC(=O)c1cc(NS(=O)(=O)c2ccc(Cl)c([N+](=O)[O-])c2)ccc1O)C1CCCCC1,inhibition,[6],32.6%
CCc1ccc(S(=O)(=O)/N=C2\C=C(Nc3ccc(O)cc3)C(=O)c3ccccc32)cc1,inhibition,[1],36.8% (active)
same,inhibition,[2],90.1% (active)
same,inhibition,[3],105% (active)
same,inhibition,[4],96% (active)
same,inhibition,[5],94.3% (active)
O=[N+]([O-])c1ccc(-c2nc(-c3cccs3)c(-c3cccs3)[nH]2)cc1,inhibition,[1],21.5%
same,inhibition,[2],15.5%
same,inhibition,[3],59.5% (active)
same,inhibition,[4],50.8% (active)
same,inhibition,[5],-8.61%
CN(c1ccccc1)S(=O)(=O)c1ccc(NC(=O)c2nc(S(C)(=O)=O)ncc2Cl)cc1,inhibition,[1],24.2%
same,inhibition,[7],94.3% (active)
same,inhibition,[8],77.3% (active)
Cc1cccc(-n2c3nc(=O)[nH]c(=O)c-3cc3cc([N+](=O)[O-])ccc32)c1,inhibition,[1],50.6% (active)
same,inhibition,[2],20.4%
same,inhibition,[3],42.1% (active)
same,inhibition,[4],47.4% (active)
same,inhibition,[5],27.6%
COCCn1c(N)c(C(=O)NCC2CCCO2)c2nc3ccccc3nc21 (stereo not drawn),inhibition,[1],15.1%
same,inhibition,[2],26.9%
same,inhibition,[3],47.2% (active)
same,inhibition,[4],50.4% (active)
same,inhibition,[5],-14.9%
COc1cccc2c1C(=O)c1c(O)c3c(c(O)c1C2=O)C[C@](O)(C(C)=O)C[C@H]3O[C@@H]1C[C@@H](N)[C@@H](O)[C@@H](C)O1,inhibition,[1],40.8% (active)
same,inhibition,[2],67% (active)
same,inhibition,[3],104% (active)
same,inhibition,[4],92.5% (active)
same,inhibition,[5],77.3% (active)
same,inhibition,[7],40.6% (active)
same,inhibition,[8],41.1%
O=C1OC(Nc2cc(Br)cc3cccnc23)c2ccccc21 (stereo not drawn),inhibition,[1],6.18%
same,inhibition,[2],16.4%
same,inhibition,[3],25.9%
same,inhibition,[4],31.6%
same,inhibition,[5],13.6%
O=C(CCl)Nc1cccc(CP(=O)(c2ccccc2)c2ccccc2)c1,inhibition,[6],90.4% (active)
Fc1ccc2[nH]c3c(N4CCN(c5ccccc5)CC4)ncnc3c2c1,inhibition,[1],26.3% (active)
same,inhibition,[9],2.85%
same,inhibition,[10],15.6%
CC(C)(C)n1cnnc1Sc1ccc([N+](=O)[O-])cn1,inhibition,[6],28.1%
CN(C)S(=O)(=O)c1cccc(NC(=S)N/N=C/c2cc(Br)ccc2O)c1,inhibition,[1],16.8%
same,inhibition,[11],55.4% (active)
same,inhibition,[12],59.2% (active)
same,inhibition,[7],-15.5%
same,inhibition,[8],24.2%
COC1=C(N2CCOCC2)C(=O)c2ccccc2C1=O,inhibition,[6],28.9%
COc1ccc(N2CCN(c3ncnc4c3[nH]c3ccccc34)CC2)cc1,inhibition,[1],28% (active)
same,inhibition,[9],3.21%
same,inhibition,[10],24.6%
CCCn1nc([N+](=O)[O-])c(C(C#N)c2nc3ccccc3s2)c(Cl)c1=O (stereo not drawn),inhibition,[1],28.7% (active)
same,inhibition,[7],20.4%
same,inhibition,[8],20.3%
CCCOc1ccc(/C=N/NC(=S)Nc2ccccc2[N+](=O)[O-])c(O)c1,inhibition,[1],27.9% (active)
same,inhibition,[7],74.5% (active)
same,inhibition,[8],84% (active)
C(=N\Nc1nc2ccccc2[nH]1)/c1cccc2cccnc12,inhibition,[1],60.2% (active)
same,inhibition,[11],44.8% (active)
same,inhibition,[12],8.83%
same,inhibition,[2],49.4% (active)
same,inhibition,[3],74% (active)
same,inhibition,[4],64.3% (active)
same,inhibition,[5],23.9%
O=C(CCl)NNc1cccc(Cl)n1,inhibition,[6],50% (active)
COc1cccc(/C=N/NC(=O)c2[nH]c(C)c(C(=O)N/N=C/c3cccc(OC)c3O)c2C)c1O,inhibition,[1],-31.6%
same,inhibition,[2],42.2% (active)
same,inhibition,[3],24.8%
same,inhibition,[4],17.4%
same,inhibition,[5],25.2%
O=C(Cn1c(-c2ccccn2)nc2ccccc21)NCCN1CCOCC1,inhibition,[6],6.3%
CN1CCN(c2ccc(NC(=O)c3ccc(-c4ccc(Br)cc4)o3)cc2)CC1,inhibition,[1],37.4% (active)
same,inhibition,[2],0.51%
same,inhibition,[3],52% (active)
same,inhibition,[4],50.9% (active)
same,inhibition,[5],13.1%
Cc1oc2c(c1C(=O)c1ccccc1)C(=O)C(=O)c1ccccc1-2,inhibition,[1],18.1%
same,inhibition,[7],-18.3%
same,inhibition,[8],99.5% (active)
COc1cc(/C=N/Nc2nc3ccccc3s2)ccc1O,inhibition,[1],57.7% (active)
same,activation,[13],1.25%
same,activation,[14],12.4% (active)
same,activation,[15],18.2% (active)
same,activation,[16],0.97%
